Test results as given in PubChem BioAssay AID651791 (National Center for Advancing Translational Sciences (NCATS), 2012).
Inconclusive results are not listed. Active and inactive are the calls of the source. The call rests on the fitted dose curve; in most records, active means well fitted inhibition curve with a large enough effect; inconclusive means small, poorly fitted or top-dose-only effect; inactive means no such curve, though single readings can be large or run the other way.

Assay: InCell qHTS Assay for Inhibitors of the mTORC1 Signaling Pathway in MEF (Tsc2-/-, p53-/-) Cells: Hit Validation;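 further: phospho-S6 Ser235/236 signal normalized to propidium iodide cell count per well; nearly all actives have a fitted effect of over 75% in size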
Settings: phospho-rpS6 immunofluorescence, 24 h; activity change, negative = inhibition: at 38.3 µM (top of the series)
Potency means the concentration at half of the fitted maximal effect.

Row | SMILES | activity change, negative = inhibition [%] | Potency
1 | CCc1cnc2c(c1SCC(=O)NCc1ccc(F)cc1)c(=O)n(C)c(=O)n2C | -100 | 
2 | CCS(=O)(=O)c1ncc(Cl)c(C(=O)N(Cc2ccccc2)Cc2ccco2)n1 |  | 3.69 µM (active)
3 | CCN(CC)Cc1c(NC(=O)c2ccc(OC)cc2)sc2c1CCCC2 | 1.72 | 
4 | C=CCc1c(C)nc2nc(SCC(=O)Nc3ccc(C)c(C)c3)nn2c1C |  | 9.27 µM (active)
5 | CCOc1ccc(N(C(C)C(=O)Nc2cc(Cl)ccc2OC)S(C)(=O)=O)cc1 (configuration not stated) | -100 | 
6 | COc1ccc(NS(=O)(=O)c2ccc(-n3cccn3)cc2)cc1OC | -100 | 
7 | CCOc1cc(C2CC(=O)Nc3cc4c(cc32)OCCO4)ccc1O (configuration not stated) | -100 | 
8 | CCN1CCOC(=O)C1CC(=O)Nc1cc(C)ccc1OC (configuration not stated) |  | 13.1 µM (active)
9 | CC1C(=O)N2CCCc3cc(S(=O)(=O)Nc4ccc(Br)cc4F)cc1c32 (configuration not stated) |  | 14.7 µM (active)
10 | COc1ccc2c(c1)CC(C(=O)Nc1cc(Cl)ccc1C)CO2 (configuration not stated) | -100 | 
11 | CCCS(=O)(=O)c1ncc(Cl)c(C(=O)Nc2c(C(=O)Nc3ccccc3)oc3ccccc23)n1 |  | 2.33 µM (active)
12 | COc1cc2nc(Nc3ccc(C)c(C)c3)nc(N)c2cc1OC | -100 | 
13 | COc1ccc(CCNC(=O)CCCn2nc(C)c3sc4ccccc4c3c2=O)cc1OC | -100 | 
14 | COc1ccc(C2=NS(=O)(=O)N(C)C(C(=O)Nc3ccc(OC(F)(F)F)cc3)=C2)cc1 | -100 | 
15 | CCCCN(CC)CCNC(=O)C1CCN(c2nnc(C)c3c(C)n(-c4ccc(C)cc4)nc23)CC1 | -100 | 
16 | CCc1ccc(S(=O)(=O)c2nnn(-c3ccc(F)cc3)c2N)cc1 | -100 | 
17 | CN1CCN(C2(CNC(=O)COc3ccc(C(C)(C)C)cc3)CCCCC2)CC1 | -100 | 
18 | COc1cc(C(=O)CC2(O)C(=O)N(Cc3ccccc3Cl)c3ccccc32)cc(OC)c1OC (configuration not stated) | -3.93 | 
19 | Cc1ccc2occ(CC(=O)Nc3ccc(Cl)c(C(F)(F)F)c3)c2c1 | -100 | 

Row | SMILES | activity change, negative = inhibition [%] | Potency
20 | CCC(=O)C1=C(c2ccc(Cl)cc2)N(C(=O)CC)n2c(C)nnc2S1 |  | 2.61 µM (active)
21 | COc1ccc(CCNC(=O)c2ccc3c(c2)N(Cc2ccccc2)CCS3)cc1OC | -100 | 
22 | CCOc1ccccc1Nc1nc(-c2cccc(Cl)c2)c2c(n1)-c1ccccc1OC2 | -100 | 
23 | COc1cc(O)ccc1-c1nc2ccc(Br)cn2c1Nc1ccccc1C | -100 | 
24 | Cc1c(C(=O)Nc2ccc(F)cc2F)nnn1-c1ccccc1Br | -100 | 
25 | CCCCNC(=O)c1ccc2c(c1)N=C(CC)c1ccccc1S2 | -16 | 
26 | COc1cccc(-c2nc(S(=O)(=O)c3ccc(Cl)cc3)c(NCc3ccccc3)o2)c1 | -100 | 
27 | COc1cc(CN(C(=O)COc2ccc(C)c(C)c2)c2ccccn2)cc(OC)c1OC | -100 | 
28 | COc1ccc(/C=C/C(=O)Nc2ccc3nc(N4CCC(C)CC4)cc(C)c3c2)cc1OC | -100 | 
29 | CCCOC(=O)c1c(C)oc2c1cc(NS(=O)(=O)c1ccc(OCC)cc1)c1ccccc12 | -15.2 | 
30 | CCc1ccc(-n2c(=O)c3c4c(sc3n(CC(=O)c3ccc(F)cc3)c2=O)CCC4)cc1 |  | 9.27 µM (active)
31 | COc1cc(Br)ccc1C1C(C(=O)Nc2ccc(C)cc2C)=C(C)Nc2nnnn21 (configuration not stated) | -100 | 
32 | CCC(C)S(=O)(=O)c1oc(-c2ccc(F)cc2)nc1S(=O)(=O)c1ccc(F)cc1 (configuration not stated) |  | 1.47 µM (active)
33 | COc1cc(OC)cc(C(=O)NCCc2csc(-c3cccc(C)c3)n2)c1 | 1.72 | 
34 | Cc1cccc(NC(=O)c2c(N)sc3c2CCC(C)C3)c1 (configuration not stated) | -100 | 
35 | CCc1ccc(S(=O)(=O)N(C(=O)c2ccncc2)c2ccc3oc(C)c(C(=O)OC)c3c2)cc1 | -100 | 
36 | O=C(NCCSc1c(-c2ccc(F)cc2)[nH]c2ccccc12)c1ccc(S(=O)(=O)N2CCOCC2)cc1 | -100 | 
37 | CCOc1ccc(/C=C/c2nc(C#N)c(NCc3ccccc3)o2)cc1 | -100 | 
